Key:
Test in all cases: DAPPL (digital affinity profiling via proximity ligation, sequencing); 10 mM Tris-HCl pH 7.5, 50 mM NaCl, 1 mM DTT, 4% glycerol, room temperature, 30 min; GST-TFs on glutathione beads, 16-mer random dsDNA library, 0.1% formaldehyde crosslink after washing; high values mean tight binding
Settings in all cases: protein: recombinant; tags: N-terminal GST; dsDNA, one strand shown
FLI1 = target: T1, FLI1 (Homo sapiens, UniProt Q01543 1-452)
T1 sequence: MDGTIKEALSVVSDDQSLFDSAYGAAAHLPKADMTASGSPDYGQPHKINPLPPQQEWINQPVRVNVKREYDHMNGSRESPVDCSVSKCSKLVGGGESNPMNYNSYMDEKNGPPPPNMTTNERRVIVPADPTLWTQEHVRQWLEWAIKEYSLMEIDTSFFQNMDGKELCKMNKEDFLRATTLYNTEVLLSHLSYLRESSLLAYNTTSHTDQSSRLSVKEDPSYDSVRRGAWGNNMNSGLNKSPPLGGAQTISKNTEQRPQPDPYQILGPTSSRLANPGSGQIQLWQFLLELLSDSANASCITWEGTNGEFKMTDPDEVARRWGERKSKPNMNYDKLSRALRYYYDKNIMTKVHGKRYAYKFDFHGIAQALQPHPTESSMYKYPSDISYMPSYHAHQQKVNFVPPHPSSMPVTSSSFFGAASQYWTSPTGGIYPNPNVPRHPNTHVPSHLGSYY
In short: (§1)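 Pools were built from human transcription factors expressed in yeast as GST fusions, captured on glutathione beads and DNA-barcoded, along with a tag-only sample. Incubation with 200 nmole of a 16-mer random double-stranded DNA library lasted 30 min at room temperature in Tris/NaCl/DTT/glycerol buffer, and was followed by washing, 0.1% formaldehyde crosslinking, proximity ligation, PCR amplification and Illumina NextSeq500 sequencing. Binding signal is the quotient of each hexamer's read frequency for a factor and its frequency for the tag-only sample.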

ERG = target: T2, ERG (Homo sapiens, UniProt P11308 1-479)
T2 sequence: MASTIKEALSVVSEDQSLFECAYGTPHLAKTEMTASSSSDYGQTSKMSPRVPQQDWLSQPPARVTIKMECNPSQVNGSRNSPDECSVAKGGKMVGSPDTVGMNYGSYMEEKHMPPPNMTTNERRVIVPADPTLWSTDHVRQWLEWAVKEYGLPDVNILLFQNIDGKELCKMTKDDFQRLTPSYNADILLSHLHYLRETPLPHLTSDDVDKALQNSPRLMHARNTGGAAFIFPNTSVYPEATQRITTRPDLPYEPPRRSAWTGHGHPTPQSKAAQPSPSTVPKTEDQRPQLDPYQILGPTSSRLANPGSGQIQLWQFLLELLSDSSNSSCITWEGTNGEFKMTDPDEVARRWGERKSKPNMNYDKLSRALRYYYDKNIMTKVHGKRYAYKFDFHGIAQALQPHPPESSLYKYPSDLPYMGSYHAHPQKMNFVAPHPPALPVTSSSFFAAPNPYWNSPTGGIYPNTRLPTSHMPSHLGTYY
In short: as §1

ELF1 = ELF1 (Homo sapiens, UniProt P32519 1-619)
In short: as §1

EHF = target: T3, EHF (Homo sapiens, UniProt Q9NZC4 1-300)
T3 sequence: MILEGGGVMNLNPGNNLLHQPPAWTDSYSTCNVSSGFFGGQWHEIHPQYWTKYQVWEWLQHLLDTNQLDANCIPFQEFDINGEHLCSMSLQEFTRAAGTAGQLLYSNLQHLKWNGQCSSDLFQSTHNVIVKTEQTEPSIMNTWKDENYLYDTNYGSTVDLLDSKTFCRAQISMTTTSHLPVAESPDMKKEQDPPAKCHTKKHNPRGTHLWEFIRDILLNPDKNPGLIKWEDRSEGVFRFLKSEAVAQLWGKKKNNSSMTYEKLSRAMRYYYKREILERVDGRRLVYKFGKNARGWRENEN
In short: as §1

SPIB = SPIB (Homo sapiens, UniProt Q01892 1-262)
In short: as §1

FEV = target: T4, FEV (Homo sapiens, UniProt Q99581 1-238)
T4 sequence: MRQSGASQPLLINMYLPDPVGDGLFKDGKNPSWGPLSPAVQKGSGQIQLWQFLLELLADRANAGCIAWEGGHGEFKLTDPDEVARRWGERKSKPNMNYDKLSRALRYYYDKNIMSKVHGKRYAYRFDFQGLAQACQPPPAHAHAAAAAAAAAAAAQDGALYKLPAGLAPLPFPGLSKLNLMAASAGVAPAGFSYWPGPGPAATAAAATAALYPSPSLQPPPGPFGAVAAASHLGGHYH
In short: as §1

ETV5 = ETV5 (Homo sapiens, UniProt P41161 1-510)
In short: as §1

ELF4 = ELF4 (Homo sapiens, UniProt Q99607 1-663)
In short: as §1

ETV2 = target: T5, ETV2 (Homo sapiens, UniProt O00321 1-342)
T5 sequence: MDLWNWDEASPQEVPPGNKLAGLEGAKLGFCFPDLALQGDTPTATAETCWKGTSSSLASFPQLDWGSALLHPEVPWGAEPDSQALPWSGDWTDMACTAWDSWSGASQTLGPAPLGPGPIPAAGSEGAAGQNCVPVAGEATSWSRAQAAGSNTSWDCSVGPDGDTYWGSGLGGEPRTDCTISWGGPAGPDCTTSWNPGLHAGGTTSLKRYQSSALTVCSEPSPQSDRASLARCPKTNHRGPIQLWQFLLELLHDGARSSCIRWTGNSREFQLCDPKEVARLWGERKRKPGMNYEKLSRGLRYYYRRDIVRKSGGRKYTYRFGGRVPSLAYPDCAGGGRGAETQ
In short: as §1

ERF = target: T6, ERF (Homo sapiens, UniProt P50548 1-548)
T6 sequence: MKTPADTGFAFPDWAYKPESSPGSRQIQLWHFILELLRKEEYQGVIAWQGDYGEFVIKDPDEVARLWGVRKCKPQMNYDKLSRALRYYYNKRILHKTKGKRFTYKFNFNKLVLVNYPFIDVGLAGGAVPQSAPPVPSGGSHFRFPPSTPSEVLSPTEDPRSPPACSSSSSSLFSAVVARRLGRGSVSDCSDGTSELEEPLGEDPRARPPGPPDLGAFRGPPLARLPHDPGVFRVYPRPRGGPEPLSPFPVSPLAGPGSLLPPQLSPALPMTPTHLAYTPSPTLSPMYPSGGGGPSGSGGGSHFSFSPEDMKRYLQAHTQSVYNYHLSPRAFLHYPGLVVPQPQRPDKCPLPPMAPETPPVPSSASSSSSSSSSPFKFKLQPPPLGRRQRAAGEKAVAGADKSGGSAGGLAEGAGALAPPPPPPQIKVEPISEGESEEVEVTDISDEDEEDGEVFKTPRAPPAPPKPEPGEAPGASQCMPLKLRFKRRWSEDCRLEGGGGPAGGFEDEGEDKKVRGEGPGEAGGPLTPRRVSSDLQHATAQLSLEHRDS
In short: as §1

ETV3L = target: T7, ETV3L (Homo sapiens, UniProt Q6ZN32 1-361)
T7 sequence: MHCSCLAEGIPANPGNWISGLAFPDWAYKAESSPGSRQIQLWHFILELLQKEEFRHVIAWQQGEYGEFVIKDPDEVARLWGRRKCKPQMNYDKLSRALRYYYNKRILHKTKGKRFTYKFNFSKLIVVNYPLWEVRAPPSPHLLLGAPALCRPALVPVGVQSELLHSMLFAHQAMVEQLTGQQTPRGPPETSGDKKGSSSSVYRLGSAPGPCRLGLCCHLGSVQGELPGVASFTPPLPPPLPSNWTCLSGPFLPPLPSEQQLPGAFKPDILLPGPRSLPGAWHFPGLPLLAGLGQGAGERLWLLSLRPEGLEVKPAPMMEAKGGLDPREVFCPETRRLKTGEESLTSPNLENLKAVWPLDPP
In short: as §1

ETS2 = target: T8, ETS2 (Homo sapiens, UniProt P15036 1-469)
T8 sequence: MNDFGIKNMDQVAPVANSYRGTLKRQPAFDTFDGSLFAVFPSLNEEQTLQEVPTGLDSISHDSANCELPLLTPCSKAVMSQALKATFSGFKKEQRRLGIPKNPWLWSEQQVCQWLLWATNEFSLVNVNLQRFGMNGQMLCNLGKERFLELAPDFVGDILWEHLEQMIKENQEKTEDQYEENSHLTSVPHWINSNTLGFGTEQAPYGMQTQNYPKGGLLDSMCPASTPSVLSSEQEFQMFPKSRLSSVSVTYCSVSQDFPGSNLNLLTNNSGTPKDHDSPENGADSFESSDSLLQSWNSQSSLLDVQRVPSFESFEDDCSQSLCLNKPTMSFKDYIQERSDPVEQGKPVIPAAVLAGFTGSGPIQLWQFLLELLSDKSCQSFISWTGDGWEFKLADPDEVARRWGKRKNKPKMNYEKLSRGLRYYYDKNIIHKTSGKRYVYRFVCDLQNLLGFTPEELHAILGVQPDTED
In short: as §1

ETV7 = target: T9, ETV7 (Homo sapiens, UniProt Q9Y603 1-341)
T9 sequence: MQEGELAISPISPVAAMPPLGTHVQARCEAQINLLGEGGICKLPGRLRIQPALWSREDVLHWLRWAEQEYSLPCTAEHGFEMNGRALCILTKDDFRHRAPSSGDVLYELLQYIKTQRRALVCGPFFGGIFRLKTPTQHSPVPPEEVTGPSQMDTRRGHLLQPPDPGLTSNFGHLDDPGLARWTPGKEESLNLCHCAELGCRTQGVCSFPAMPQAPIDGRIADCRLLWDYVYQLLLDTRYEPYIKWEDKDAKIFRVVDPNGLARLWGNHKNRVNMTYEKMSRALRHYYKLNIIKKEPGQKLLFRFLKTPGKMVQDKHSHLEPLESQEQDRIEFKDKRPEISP
In short: as §1

ETV3 = target: T10, ETV3 (Homo sapiens, UniProt P41162-2 1-143)
T10 sequence: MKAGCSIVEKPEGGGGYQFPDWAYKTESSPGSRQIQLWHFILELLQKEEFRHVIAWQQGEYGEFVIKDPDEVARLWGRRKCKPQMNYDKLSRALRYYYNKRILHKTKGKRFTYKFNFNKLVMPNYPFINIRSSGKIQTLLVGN
In short: as §1

GABPA = target: T11, GABPA (Homo sapiens, UniProt Q06546 1-454)
T11 sequence: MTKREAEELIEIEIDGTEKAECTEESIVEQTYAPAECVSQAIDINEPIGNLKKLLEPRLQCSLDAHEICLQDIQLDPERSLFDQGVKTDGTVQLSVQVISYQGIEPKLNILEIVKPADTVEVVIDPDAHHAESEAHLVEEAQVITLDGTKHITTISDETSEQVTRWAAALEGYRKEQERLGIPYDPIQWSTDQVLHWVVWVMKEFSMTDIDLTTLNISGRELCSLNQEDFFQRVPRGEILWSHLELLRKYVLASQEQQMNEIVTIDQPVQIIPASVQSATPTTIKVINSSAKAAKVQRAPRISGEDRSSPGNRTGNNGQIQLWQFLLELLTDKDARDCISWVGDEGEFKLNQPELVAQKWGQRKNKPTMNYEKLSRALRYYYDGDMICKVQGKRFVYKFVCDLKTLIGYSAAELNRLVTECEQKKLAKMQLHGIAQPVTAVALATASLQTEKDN
In short: as §1

ELF3 = target: T12, ELF3 (Homo sapiens, UniProt P78545 1-371)
T12 sequence: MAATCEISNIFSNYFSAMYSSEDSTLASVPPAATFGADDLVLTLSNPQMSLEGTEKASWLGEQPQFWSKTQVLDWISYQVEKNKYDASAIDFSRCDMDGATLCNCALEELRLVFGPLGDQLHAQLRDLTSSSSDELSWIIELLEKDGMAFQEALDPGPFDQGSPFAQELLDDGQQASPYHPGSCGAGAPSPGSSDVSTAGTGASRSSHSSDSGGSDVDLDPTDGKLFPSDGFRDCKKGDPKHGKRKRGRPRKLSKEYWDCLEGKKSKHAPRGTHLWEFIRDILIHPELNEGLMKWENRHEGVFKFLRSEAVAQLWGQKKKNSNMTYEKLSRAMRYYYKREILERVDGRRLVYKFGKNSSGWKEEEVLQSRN
In short: as §1

ETV1 = ETV1 (Homo sapiens, UniProt P50549 1-477)
In short: as §1

ELF1, sequence (P32519 whole entry): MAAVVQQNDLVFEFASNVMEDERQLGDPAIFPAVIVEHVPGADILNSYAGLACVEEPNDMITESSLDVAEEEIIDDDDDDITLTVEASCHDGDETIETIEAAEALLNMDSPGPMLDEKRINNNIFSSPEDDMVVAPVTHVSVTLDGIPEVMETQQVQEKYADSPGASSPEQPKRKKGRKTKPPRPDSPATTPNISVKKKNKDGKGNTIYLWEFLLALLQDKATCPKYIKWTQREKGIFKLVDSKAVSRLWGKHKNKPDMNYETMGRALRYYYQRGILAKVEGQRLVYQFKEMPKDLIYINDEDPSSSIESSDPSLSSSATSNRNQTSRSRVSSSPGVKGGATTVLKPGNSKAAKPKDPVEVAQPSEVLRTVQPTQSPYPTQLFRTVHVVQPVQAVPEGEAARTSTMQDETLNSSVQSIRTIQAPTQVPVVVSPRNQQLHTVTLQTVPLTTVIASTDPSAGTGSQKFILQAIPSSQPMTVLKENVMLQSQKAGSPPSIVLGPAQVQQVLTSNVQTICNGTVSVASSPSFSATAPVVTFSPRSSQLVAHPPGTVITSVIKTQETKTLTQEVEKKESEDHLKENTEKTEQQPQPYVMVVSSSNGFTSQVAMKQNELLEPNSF
SPIB, sequence (Q01892 whole entry): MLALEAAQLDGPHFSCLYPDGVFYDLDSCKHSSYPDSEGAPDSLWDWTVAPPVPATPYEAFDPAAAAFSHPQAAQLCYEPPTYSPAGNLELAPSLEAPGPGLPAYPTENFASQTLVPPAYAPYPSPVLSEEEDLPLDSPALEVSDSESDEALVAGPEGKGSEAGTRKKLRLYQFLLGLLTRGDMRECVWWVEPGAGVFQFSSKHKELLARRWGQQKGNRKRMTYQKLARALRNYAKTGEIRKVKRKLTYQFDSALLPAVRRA
ELF4, sequence (Q99607 whole entry): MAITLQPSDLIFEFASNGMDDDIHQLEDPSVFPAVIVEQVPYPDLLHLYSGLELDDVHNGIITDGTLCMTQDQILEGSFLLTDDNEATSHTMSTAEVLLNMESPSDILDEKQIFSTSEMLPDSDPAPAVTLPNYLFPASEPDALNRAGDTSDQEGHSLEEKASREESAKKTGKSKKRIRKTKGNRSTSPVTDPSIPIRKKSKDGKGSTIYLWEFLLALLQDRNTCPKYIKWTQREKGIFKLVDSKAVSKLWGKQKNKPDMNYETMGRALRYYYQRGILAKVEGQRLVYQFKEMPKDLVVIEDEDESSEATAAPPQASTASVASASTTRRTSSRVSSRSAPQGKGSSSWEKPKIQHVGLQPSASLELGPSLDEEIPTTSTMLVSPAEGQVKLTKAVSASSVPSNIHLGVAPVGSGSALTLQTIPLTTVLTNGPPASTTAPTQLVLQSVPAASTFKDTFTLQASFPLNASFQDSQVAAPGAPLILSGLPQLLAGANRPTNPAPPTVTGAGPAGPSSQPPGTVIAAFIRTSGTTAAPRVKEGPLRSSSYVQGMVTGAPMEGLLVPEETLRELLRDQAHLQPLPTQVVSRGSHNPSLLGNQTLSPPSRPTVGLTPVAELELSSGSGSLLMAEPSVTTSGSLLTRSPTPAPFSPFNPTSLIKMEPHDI
ETV5, sequence (P41161 whole entry): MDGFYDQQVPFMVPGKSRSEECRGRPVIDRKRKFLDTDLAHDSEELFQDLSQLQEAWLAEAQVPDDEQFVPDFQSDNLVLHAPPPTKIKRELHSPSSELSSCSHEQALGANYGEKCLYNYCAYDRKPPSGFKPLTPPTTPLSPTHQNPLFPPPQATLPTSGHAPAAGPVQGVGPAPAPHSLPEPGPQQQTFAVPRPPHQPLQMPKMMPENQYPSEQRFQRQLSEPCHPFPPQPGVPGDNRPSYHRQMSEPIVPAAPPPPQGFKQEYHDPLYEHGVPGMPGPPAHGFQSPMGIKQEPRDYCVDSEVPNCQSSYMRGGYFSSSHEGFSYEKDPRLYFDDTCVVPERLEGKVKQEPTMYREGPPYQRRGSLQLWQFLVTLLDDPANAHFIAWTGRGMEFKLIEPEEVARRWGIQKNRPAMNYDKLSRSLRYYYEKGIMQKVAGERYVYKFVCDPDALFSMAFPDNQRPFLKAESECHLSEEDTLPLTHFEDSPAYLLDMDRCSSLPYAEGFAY
ETV1, sequence (P50549 whole entry): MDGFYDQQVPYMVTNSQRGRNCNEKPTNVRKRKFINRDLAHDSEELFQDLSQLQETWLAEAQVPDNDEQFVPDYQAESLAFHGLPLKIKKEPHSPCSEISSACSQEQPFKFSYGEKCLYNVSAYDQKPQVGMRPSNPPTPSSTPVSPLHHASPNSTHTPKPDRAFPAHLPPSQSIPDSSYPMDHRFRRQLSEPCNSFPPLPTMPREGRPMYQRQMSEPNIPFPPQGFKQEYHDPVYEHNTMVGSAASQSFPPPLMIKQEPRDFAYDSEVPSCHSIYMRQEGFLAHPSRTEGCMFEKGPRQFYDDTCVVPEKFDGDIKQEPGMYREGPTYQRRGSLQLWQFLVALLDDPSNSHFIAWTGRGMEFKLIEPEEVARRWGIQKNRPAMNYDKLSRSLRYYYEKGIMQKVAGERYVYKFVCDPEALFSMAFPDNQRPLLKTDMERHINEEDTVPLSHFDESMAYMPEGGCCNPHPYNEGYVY

| Sequence | binding signal (FLI1) | binding signal (ERG) | binding signal (ELF1) | binding signal (EHF) | binding signal (SPIB) | binding signal (FEV) | binding signal (ETV5) | binding signal (ELF4) | binding signal (ETV2) | binding signal (ERF) | binding signal (ETV3L) | binding signal (ETS2) | binding signal (ETV7) | binding signal (ETV3) | binding signal (GABPA) | binding signal (ELF3) | binding signal (ETV1) |
| --- | --- | --- | --- | --- | --- | --- | --- | --- | --- | --- | --- | --- | --- | --- | --- | --- | --- |
| CGCTGG | 1.05 fold enrichment (6-mer frequency, TF over GST control) | 1.03 fold enrichment (6-mer frequency, TF over GST control) | 1.08 fold enrichment (6-mer frequency, TF over GST control) | 1 fold enrichment (6-mer frequency, TF over GST control) | 1.01 fold enrichment (6-mer frequency, TF over GST control) | 1.02 fold enrichment (6-mer frequency, TF over GST control) | 1 fold enrichment (6-mer frequency, TF over GST control) | 1.02 fold enrichment (6-mer frequency, TF over GST control) | 1.03 fold enrichment (6-mer frequency, TF over GST control) | 1.05 fold enrichment (6-mer frequency, TF over GST control) | 1.03 fold enrichment (6-mer frequency, TF over GST control) | 1.1 fold enrichment (6-mer frequency, TF over GST control) | 1.02 fold enrichment (6-mer frequency, TF over GST control) | 1.12 fold enrichment (6-mer frequency, TF over GST control) |  |  |  |
| TACGGT | 1.01 fold enrichment (6-mer frequency, TF over GST control) | 1.02 fold enrichment (6-mer frequency, TF over GST control) | 1.01 fold enrichment (6-mer frequency, TF over GST control) |  | 1.02 fold enrichment (6-mer frequency, TF over GST control) |  | 1.04 fold enrichment (6-mer frequency, TF over GST control) | 1.05 fold enrichment (6-mer frequency, TF over GST control) | 1.07 fold enrichment (6-mer frequency, TF over GST control) |  |  |  | 1.08 fold enrichment (6-mer frequency, TF over GST control) |  | 1.02 fold enrichment (6-mer frequency, TF over GST control) | 1.11 fold enrichment (6-mer frequency, TF over GST control) | 1.01 fold enrichment (6-mer frequency, TF over GST control) |
